Reference: PubChem BioAssay (EPA / NIEHS)
Several values for one entry are separate records, joined by “and”; a condition that tells them apart may be missing. Equal values may be shown once. Some compounds were tested as several samples or in several runs, with calls that do not always agree. Activity calls are given as the source filed them. Rule for the calls: active = hit-call score of the fitted dose curve at least 0.9, where 1 is the maximum; inactive = score below 0.9.

Assay: BSK_3C_TissueFactor: BioMAP Diversity Plus: 3C Assay for Tissue Factor Biomarker Activity (AID 2282997)
Conditions: BioMAP 3C HUVEC, tissue factor biomarker readout; actives raise or lower the signal
Experimental: BSK_3C is a cell-based, multiplexed-readout assay that uses umbilical vein endothelium, a human vascular primary cell, with measurements taken at 24 hours after chemical dosing in a 96-well plate.BSK_3C_TissueFactor is an assay component measured in the BSK_3C assay. It measures Tissue Factor antibody related to regulation of gene expression using ELISA technology.Data from the assay component BSK_3C_TissueFactor was analyzed into 1 assay endpoint. This assay endpoint, BSK_3C_TissueFactor, was analyzed with bidirectional fitting relative to DMSO as the negative control and baseline of activity. Using a type of binding reporter, gain or loss-of-signal activity can be used to understand changes in the signaling as they relate to the gene F3. Furthermore, this assay endpoint can be referred to as a primary readout, because this assay has produced multiple assay endpoints where this one serves a signaling function. To generalize the intended target to other relatable targets, this assay endpoint is annotated to the cytokine intended target family, where the subfamily is coagulation factor.
The levels of cell surface (or secreted, indicated by the prefix "s") biomarker endpoints were measured by ELISA. Overt cytotoxicity to cells in confluent adherent cultures (all systems other than the BT system) was assessed by measuring total protein levels using sulforhodamine B (SRB) staining in parallel cultures at the time of biomarker measurements, indicated as SRB endpoints. For proliferation assays for adherent cell types, individual cell types are cultured at sub-confluence and relative cell numbers quantified by SRB staining at time points optimized for each system (48 h: 3C and CASM3C systems; 72 h: BT and HDF3CGF systems; 96 h: SAg system). SRB was performed by staining cells with 0.1% SRB after fixation with 10% TCA and reading wells at 560 nm.Viability and proliferation of PBMC (T cells) was quantified by Alamar Blue reduction for the SAg and BT systems. For PBMC viability (referred to as PBMC Cytotoxicity within the assay endpoint names), cells were plated (75,000/well in a 96-well plate) and then chemical samples added for 1 h before addition of activators, SEB and TSST-1 (20 ng/mL final concentration each). Cells were incubated for 90 h. Then, Alamar Blue (20 uL/well) (Invitrogen, Cat DAL1100) was added for 6 h, and the plates were read with a fluorescence microplate reader at 546/580 nm (excitation/emission). For PBMC proliferation, cells were plated and activated as above but incubated for only 16 h prior to addition of Alamar Blue. Plates were read after 6 h.

Row | Compound | outcome | AC50
1 | CCCCCCCCC(F)(F)C(F)(F)C(F)(F)C(F)(F)C(F)(F)C(F)(F)F | inactive | 
2 | C=C(C)C(=O)OCC(F)(F)C(F)(F)C(F)(F)C(F)(F)C(F)(F)C(F)(F)C(F)(F)F | inactive | 
3 | FC(F)(F)C(F)(F)C(F)(F)N(C(F)(F)C(F)(F)C(F)(F)F)C(F)(F)C(F)(F)C(F)(F)F | inactive | 
4 | FC(F)(F)C(F)(F)C(F)(F)C(F)(F)C(F)(F)C(F)(F)C(F)(F)Br | inactive | 
5 | CCCCCCCCCCCCCCCC[N+](C)(C)Cc1ccccc1 |  | 20 µM (active)
6 | FC(F)(F)C(F)(F)C(F)(F)C(F)(F)C(F)(F)C(F)(F)C(F)(F)C(F)(F)F | inactive | 
7 | O=C(O)C(F)(F)C(F)(F)C(F)(F)F | inactive | 
8 | FC(F)(F)C(F)(F)C(F)(F)C(F)(F)C(F)(F)C(F)(F)C(F)(F)I | inactive | 
9 | Cc1ccc(S(=O)(=O)OCC(F)(F)C(F)(F)C(F)(F)C(F)(F)C(F)(F)C(F)F)cc1 | inactive | 
10 | OCC(F)(F)C(F)(F)C(F)(F)C(F)(F)C(F)(F)C(F)F | inactive | 
11 | FC1CC(F)(F)C(F)(F)C1(F)F (stereo not given) | inactive | 
12 | C=CC(F)(F)C(F)(F)C(F)(F)C(F)(F)C(F)(F)C(F)(F)C(F)(F)C(F)(F)F | inactive | 
13 | CO[Si](OC)(c1ccccc1)c1ccccc1 | inactive | 
14 | OCCCC(F)(F)C(F)(F)C(F)(F)C(F)(F)C(F)(F)C(F)(F)C(F)(F)F |  | 54.8 µM (active) and 21.6 µM (active)
15 | CC(C)(C)C(=O)CC(=O)C(F)(F)C(F)(F)C(F)(F)F | inactive | 
16 | OCC(F)(F)C(F)(F)C(F)(F)C(F)F | inactive | 
17 | N=C(N)C(F)(F)C(F)(F)C(F)(F)C(F)(F)C(F)(F)C(F)(F)C(F)(F)F | inactive | 
18 | O=S(=O)(OCC(F)F)C(F)(F)F | inactive | 
19 | Nc1ccc([N+](=O)[O-])cc1O |  | 20 µM (active)
20 | O=C(O)C(F)(F)C(F)(F)C(F)(F)C(F)(F)C(F)(F)C(F)(F)C(F)(F)C(F)(F)Cl | inactive | 54.4 µM (active)

Row | Compound | outcome | AC50
21 | COC(=O)CCC(F)(F)C(F)(F)C(F)(F)C(F)(F)F | inactive | 
22 | FC(F)(F)C(F)(F)C(F)(F)C(F)(F)C(F)(F)C(F)(F)CC1CO1 (stereo not given) | inactive | 
23 | FC(F)(F)C(F)(F)C(F)(F)CI | inactive | 
24 | CC(CCl)OP(=O)(OC(C)CCl)OC(C)CCl (stereo not given) | inactive | 
25 | CC(=O)Nc1ccc(N=Nc2cc(C)ccc2O)cc1 | inactive | 
26 | OCCCC(F)(F)C(F)(F)C(F)(F)F | inactive | 
27 | CCCCCCCOC(=O)c1ccccc1C(=O)OCCCCCCC | inactive | 
28 | CCCCCCC(C)OC(=O)CCCCC(=O)OC(C)CCCCCC (stereo not given) | inactive | 
29 | C#C[C@]1(O)CC[C@H]2[C@@H]3CCc4cc(OC)ccc4[C@H]3CC[C@@]21C | inactive | 
30 | O=C(O)C(F)(F)C(F)(F)C(F)(F)C(F)(F)F | inactive | 
31 | FC(F)(I)C(F)(F)C(F)(F)C(F)(F)I |  | 44.1 µM (active) and 42 µM (active) and 56.5 µM (active)
32 | CCN(CC)c1ccc2c(C)cc(=O)oc2c1 |  | 20 µM (active)
33 | Oc1ccc(Nc2ccccc2)cc1 | inactive | 
34 | O=C(O)C(F)(F)C(F)(F)C(F)(F)C(F)(F)C(F)(F)C(F)(F)C(F)(F)C(F)(F)C(F)(F)C(F)(F)C(F)(F)C(F)(F)F | inactive | 
35 | O[Si](c1ccccc1)(c1ccccc1)c1ccccc1 | inactive | 
36 | FC(F)(Br)C(F)(F)C(F)(F)C(F)(F)C(F)(F)C(F)(F)Br | inactive | 
37 | O=C(O)C(F)(OC(F)(F)C(F)(OC(F)(F)C(F)(F)C(F)(F)F)C(F)(F)F)C(F)(F)F (stereo not given) | inactive | 
38 | C=CC/C=C/C/C=C/C/C=C/C | inactive | 
39 | CS(C)(=O)=O | inactive | 
